Experiments:
Assay in all cases: PBM binding z-score (relative to random genomic background probes); higher = stronger binding; sequences stand for … in GC…GCGATTGACAGCGTAGAATGAAGG
[1] = system: PPARg:RXRa DBDmut IVT, anti-RXR (DBD mutation: RXRa K156A/R161A, NR concentration 270 nM, RXRa partner concentration 90 nM)
Method in brief: (§1)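 Binding z-scores were set against random background probes. The data came from custom Agilent 4×180K protein-binding microarrays carrying double-stranded probes with 34-nt variable regions, incubated 1 h with ligand-free nuclear receptor dimers. Partner-specific antibodies detected binding, and scanned fluorescence was regression-normalized.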

[2] = system: PPARg:RXRa IVT, anti-PPARg (NR concentration 270 nM, RXRa partner concentration 90 nM)
Method in brief: as §1

[3] = system: PPARg DBDmut:RXRa IVT, anti-PPARg (DBD mutation: PPARg1 K132A/R137A, NR concentration 270 nM, RXRa partner concentration 90 nM)
Method in brief: as §1

[4] = system: PPARg DBDmut IVT, anti-PPARg (DBD mutation: PPARg1 K132A/R137A, NR concentration 270 nM)
Method in brief: as §1

[5] = system: PPARg homodimer (NR concentration 180 nM)
Method in brief: as §1

[6] = system: PXR:RXRa (NR concentration 270 nM, RXRa partner concentration 90 nM)
Method in brief: as §1

[7] = system: PXR homodimer (NR concentration 270 nM)
Method in brief: as §1

[8] = system: RARa:RXR (NR concentration 270 nM, RXRa partner concentration 90 nM)
Method in brief: as §1

[9] = system: RARa homodimer (NR concentration 270 nM)
Method in brief: as §1

[10] = system: RARb:RXRa (NR concentration 270 nM, RXRa partner concentration 90 nM)
Method in brief: as §1

Sequence	PBM binding z-score [1]	PBM binding z-score [2]	PBM binding z-score [3]	PBM binding z-score [4]	PBM binding z-score [5]	PBM binding z-score [6]	PBM binding z-score [7]	PBM binding z-score [8]	PBM binding z-score [9]	PBM binding z-score [10]
AGAATGAGGATACCAAAGATCAGGGAAACGCTTG	0.148	0.0598	0.131	-0.145	-1.29	-0.349	-0.0472	-0.216	-0.258	-0.0511
GATACAGGGTTAAGGCCAGAGTACGCGTATTGAT	0.369	1.16	0.272	-0.564	0.996	0.615	0.108	1.28	0.426	1.7
ACAGACAGGTGAGTGAATGTAACTCAGCTGGACG	0.386	0.325	-0.206	-0.309	-0.0515	-0.136	0.0208	0.0204	-0.0735	0.384
TCTGCTAGGTCAGTTAGTCAGCTAACGAGCTGCC	2.31	2.39	0.967	0.0395	-0.199	0.00438	-0.871	0.377	-0.653	2.89
TCATATGGGTAAAGGTGAAAGTCGAACGATATGA	3.36	3.75	1.24	0.532	0.852	0.764	-0.418	1.66	0.221	1.79
GCAGACAGGTGAAACGCAGGTAACTTAGGGTGGC	1.09	0.626	-0.0838	-0.922	-0.576	-0.333	-0.519	0.279	-0.246	0.798
CGTCCAATGTCATAGGAGGTCAGTGAAGACAGAT	0.186	1.95	0.476	0.254	1.72	3.91	0.941	2.69	0.765	2.9
AGAATGAGGTTCTACGTAGATCAGGGAAGAAAGT	0.0808	0.054	0.621	0.606	-0.411	-0.126	0.193	-0.0619	-0.303	-0.407
CCTAGTTGGTCAAGATCACACACGCTATAGGTAC	1.36	1.04	0.47	1.08	1.14	0.0789	0.685	-0.0472	1.56	1.03
GGAACGAGGGCATTCGAATTGATAGCATGGCGAT	3.02	2.16	-0.249	-0.176	-0.045	0.719	0.241	0.841	-0.483	1.9
CCTACTGGGCCTAGGTCATTGATCAGTCAAAGCA	-0.391	1.13	-1.99	-1.42	1.21	0.949	-0.0903	1.57	-0.574	1.94
CCGAGTAGGTTATGGGGCATTTAGGCAACGGTGA	3.07	3.53	-0.425	-0.513	2.12	-0.00225	-0.192	0.292	0.0296	0.919
TCTTGGAGATCAATAGAGGTTAAGAAAGTGCGCT	0.87	0.273	0.0631	-0.22	0.19	3.33	-0.00174	1.94	0.245	0.9
GGAACGAGGGCATTCGAGCTGATAGCATGGCGAT	2.71	1.64	-0.32	-0.167	-0.0868	0.26	-0.341	-0.000407	-0.846	1.45
TCTTATAGGTAATACAGGTGAAAGTCGGCATCTA	4.02	3.44	1.76	1.72	1.19	0.981	0.463	1.37	1.47	0.816
CCGACTGGGGCATAAGGTTACCAGAAGCCAGCCC	3.11	3.13	-1.29	-1.2	0.743	0.265	-0.64	1.84	-0.798	1.78
CAAACTAGGTCACGAAAGGTAAAAGTCGAATGAC	8.36	9.37	5.06	2.46	2.6	3.12	0.438	3.69	1.43	4.33
GCAGAAAGGTGAAACGCAGGTAACTCAGGGTGGC	3.02	2.42	-0.00989	-0.405	0.213	0.633	-0.804	1.9	-0.501	2.88
CCTCCGAGGACAACAGGAGGTCAGAGCTGCCAGA	-0.0648	0.335	-1.15	-1.76	1.29	2.17	0.291	2.7	-0.117	2.88
TGAATGAGGTTATAAGATCAGGGTACGTTGCAAA	0.889	1.69	1.22	0.612	0.135	1.17	0.33	1.74	0.229	1.27
GCTTACGGGACAAAGGTTATAGCATGAATAGAAT	1.28	3.13	0.314	1.06	1.03	1.57	0.222	2.59	0.238	1.81
TCGAGTAGGTTAGTCGGGGCATGCAGCCAACATA	2.41	2.26	0.028	-1.65	-0.293	-0.00662	-0.418	0.207	-0.677	0.512
TCTGCTAGGTCAACGATGGTCACCTAATCTGCTA	4.12	4.82	0.776	0.398	0.811	2.12	-0.994	2.8	-0.586	4.2
ACTATTAGTTGGGACGAGGGCAACCGATAGGTTG	-0.0902	0.659	0.777	0.502	0.934	0.478	0.579	0.451	0.563	1.03

Reference: the supplement of paper PMC6555819
